Measurements: PubChem BioAssay (Tox21)
Inconclusive results are not listed. A call without a number means that no potency is given here. Unmarked numbers belong to inactive results. The source made the active and inactive calls. Calls follow the shape of the dose curve; as a rule, active = well fitted cell-killing curve with a large enough effect in the repeat runs; inconclusive = weak or mixed curves, or effect the other way; inactive = flat fitted curve, though single readings scatter.

Test: qHTS assay to identify small molecule antagonists of the retinoid acid receptor (RAR) signaling pathway - cell viability counter screen (AID 1159551); also: nearly all actives have a fitted effect of over 35% in size
Conditions: C3RL4 cells viability, ATP luminescence (CellTiter-Glo), 6 h; series mostly up to 92.4 µM; activity change, negative = cytotoxicity: at the top concentration
From the text: U.S. Tox21 Program National Center for Advancing Translational Sciences [NCATS] NIH Chemical Genomics Center [NCGC] U.S. Environmental Protection Agency [EPA] National Institutes of Environmental Health Sciences [NIEHS] National Toxicology Program [NTP] U.S. Food and Drug Administration [FDA] Tox21 Assay Overview: All-trans Retinoic acid (atRA) is the potent natural metabolite of retinol and plays an important role in normal embryonic development and maintenance of cellular phenotype in adult animals. atRA is the activating ligand for the retinoic acid receptors (RARs) which form heterodimers with retinoid X receptors (RXRs) on the retinoic acid response element (RARE). Through activation of the RAR/RXRs nuclear receptors, atRA regulates the transcription of a large number of protein-coding genes and regulatory RNAs. Intracellular levels of atRA are controlled by the retinol signaling pathway (RSP) that regulates the biosynthesis and catabolism of atRA to maintain physiological levels. Chemicals that interfere with the RSP can cause abnormal intracellular levels of atRA and therefore are potential developmental toxicants. To assess compounds for the potential adverse effect on embryonic development through interfering with retinol signaling, a cell-based RARE luciferase reporter gene assay was used. C3RL4 cell line (OARSA/CFSAN/FDA, Laurel, MD) was used to screen Tox21 10K compound library for identifying inhibitors of the RSP. Also cytotoxicity was assessed by determining the viability of cells based on the quantitation of ATP.
Tox21 Assay Protocol Summary: C3RL4 cells were seeded at 1,000/well in 4 uL of assay medium into white solid 1,536-well tissue culture plates (Greiner Bio-One North America Inc. Monroe, NC) using a Multidrop Combi (Thermo Scientific, Waltham, MA) dispenser. After incubation at 37 C and 5% CO2 for an overnight, 23 nL of compounds dissolved in DMSO, positive control or DMSO only were transferred by a Pintool station (Kalypsys, San Diego, CA). One ul of 1 uM (final concentration) of Retinol was added right after the compound addition by using a Flying Reagent Dispenser (FRD) (Aurora Discovery, San Diego, CA). After 6 hr incubation at 37 C and 5% CO2, 5 uL of CellTiter-Glo reagent (Promega Corporation, Madison, WI) was added to each assay plate using an FRD. Luminescence was quantified on a ViewLux plate reader (PerkinElmer, Waltham, MA) after 30 min incubation at room temperature.
Potency is read from the fitted curve at half-maximal effect.

Structure (SMILES) | Potency | activity change, negative = cytotoxicity
CCCCNS(=O)(=O)c1ccccc1 | inactive | –
CC(C)=CCC/C(C)=C\CO | inactive | –
Cn1cnc([N+](=O)[O-])c1Sc1ncnc2nc[nH]c12 | – | 1.26% [at 42.5 µM]
Cc1cccc(N(C)C(=S)Oc2ccc3ccccc3c2)c1 | inactive | –
COc1ccccc1/C=C/C=O | inactive | –
C#C[C@]1(O)CC[C@H]2[C@@H]3CCC4=Cc5oncc5C[C@]4(C)[C@H]3CC[C@@]21C | inactive | –
CCC(C)(O)CCCC(C)C (stereo not given) | inactive | –
C[C@]12CCC(=O)C=C1CC[C@@H]1[C@@H]2C(=O)C[C@@]2(C)[C@H]1CC[C@]2(O)C(=O)CO | inactive | –
CCCC(=O)O | inactive | –
COc1ccc(C(=O)CC(=O)c2ccc(C(C)(C)C)cc2)cc1 | inactive | –
Nc1ccc(Cl)cc1Cl | inactive | –
COC(=O)CCC(=O)OC | inactive | –
CCCc1c(OCCCCc2nn[nH]n2)ccc(C(C)=O)c1O | inactive | –
O=C(c1ccccc1)c1ccccc1O | inactive | –
O=c1oc(=O)c2cc3c(=O)oc(=O)c3cc12 | inactive | –
O=S(=O)(O)c1ccc(O)cc1 | inactive | –
Nc1ccc(S(=O)(=O)Nc2cnc3ccccc3n2)cc1 | inactive | –
COc1c(Cl)c(Cl)c(Cl)c(Cl)c1Cl | inactive | –
Nc1ccccc1N | – | 1.92%
O=CCCCC=O | inactive | –

Structure (SMILES) | Potency | activity change, negative = cytotoxicity
CC(C)CC(C)(O)C#CC(C)(O)CC(C)C (stereo not given) | inactive | –
COC(C)COC(C)COC(C)CO (stereo not given) | inactive | –
COC(=O)C1=C(C)NC(C)=C(C(=O)OCCN(C)Cc2ccccc2)C1c1cccc([N+](=O)[O-])c1 (stereo not given) | – | -1.96% [at 42.5 µM]
Cc1c(C(N)=O)cc([N+](=O)[O-])cc1[N+](=O)[O-] | inactive | –
S=C(NC1CCCCC1)NC1CCCCC1 | inactive | –
O=C(O)c1ccccc1Nc1cccc(C(F)(F)F)c1 | inactive | –
CN(C)c1nc(N(C)C)nc(N(C)C)n1 | inactive | –
CCCCC/C=C/C=C/C=O | inactive | –
Cc1cccc(C(=O)O)c1 | inactive | –
CC(C)OB(OC(C)C)OC(C)C | inactive | –
CC(C)Oc1ccc2c(=O)c(-c3ccccc3)coc2c1 | inactive | –
C[Si](C)(C)O[Si](C)(C)C | inactive | –
O=C(OCc1ccccc1)c1ccccc1O | inactive | –
CC(C)=CCCC(C)CCO (stereo not given) | inactive | –
c1ccc2cc(Nc3ccc(Nc4ccc5ccccc5c4)cc3)ccc2c1 | inactive | –
O=C(/C=C/C=C/c1ccc2c(c1)OCO2)N1CCCCC1 | inactive | –
Clc1nc(Cl)c(Cl)c(Cl)c1Cl | inactive | –
COc1ccc(OC)c(C(O)CNC(=O)CN)c1 (stereo not given) | inactive | –
C=C(C)C(=O)OCCOC(=O)C(=C)C | inactive | –
c1ccc2sc(SSN3CCOCC3)nc2c1 | 61 µM (active) | –
